# This is a sample that favours compounds with a hit; in the whole collection about 19% have one here.
# TDP1 cell noCPT: qHTS for Inhibitors of human tyrosyl-DNA phosphodiesterase 1 (TDP1): qHTS in cells in absence of CPT | DT40 Tdp1-/- hTDP1 cells, no CPT, ATP luminescence, 48 h | Potency, µM (titrated, usually from 46.2 µM), inactives show at the highest dose activity change, negative = growth inhibition, usual class: inhibitors | actives 15% (n = 420,000) | AID 686978, 2013; also: potency is read from the fitted curve at half-maximal effect; nearly all actives have a fitted effect of over 55% in size
#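 Stably hTDP1-transfected Tdp1-null chicken DT40 cells were treated with library compounds minus camptothecin and grown for at least 48 hr at 37 °C, after which cellular ATP was quantified by luminescence.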
# IL-1B inflam inh: inflammasome signaling inhibition, IL-1 beta readout. THP-1 LPS/ATP IL-1B secretion, AlphaLISA, 16 h; hits give low values. activity change, % at 57.5 µM. actives 4.7% (n = 360,000). AID 743279; in the data active = activity change below about -50%; inconclusive = mostly about -30% to -49%
#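 THP-1 cells pretreated 1 hr with compounds (up to 57.5 uM final), then stimulated with LPS (250 ng/mL final) plus ATP (1.25 mM final); secreted IL-1B measured by AlphaLISA after 16 hr, decreased signal indicating inhibition.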
# TDP1 cell CPT: DT40-hTDP1 cell growth loss with CPT; chicken DT40 Tdp1-/-;hTDP1 cells + 20 nM CPT, ATP luminescence, 48 h; Potency, µM (series often up to 46.2 µM), for inactives: at the highest dose activity change, negative = growth inhibition, usual class: inhibitors; actives 12% (n = 420,000); also: potency is read from the fitted curve at half-maximal effect; nearly all actives have a fitted effect of over 55% in size
#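 Chicken DT40 Tdp1-/- cells complemented with human TDP1, 400 cells/well, exposed to compounds plus 20 nM camptothecin for at least 48 h at 37 C; viability read as ATP content by CellTiter-Glo luminescence.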
# HT1080 IDH1KD tx: kills HT-1080 cells with IDH1 knockdown. AID 686971. Potency, µM (highest dose often 46.1 µM), for the others: at the highest dose activity, negative = toxicity, usual class: cytotoxic. HT-1080 IDH1 knockdown viability, ATP luminescence, 48 h. actives 2% (n = 360,000);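 also: potency is read from the fitted curve at half-maximal effect; 0% = DMSO wells and -100% = cell-free medium wells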
#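 After a 2 h attachment period, IDH1KD HT-1080 cells took pin-transferred compound for 48 h at 37 °C; ATP-based luminescence after 10 min room-temperature reagent incubation reported viability.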
# HT1080-NT tox: kills 2HG-producing HT-1080-NT fibrosarcoma cells; actives 1.6% (n = 360,000); HT-1080-NT fibrosarcoma viability, CellTiter-Glo ATP luminescence, 48 h; Potency, µM (doses to about 46.1 µM), inactives show at the highest dose activity, negative = less viability, actives largely listed as cytotoxic; AID 686970;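 also: NT is the 2HG producing partner of a matched IDH1 knockdown line; potency is read from the fitted curve at half-maximal effect; 0% = DMSO-treated cells and -100% = media-only wells without cells; nearly all actives have a fitted effect of over 55% in size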
#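 Fibrosarcoma NT cells, 750 per well in 5% FBS RPMI, were exposed to compound for 48 hours. Viability: CellTiter-Glo luminescence.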
# Starred values were filed as active, the others as inactive; ? = inconclusive; . = no result shown; [ ] = another dose, or the depositor's remark. Unless noted, calls follow the shape of the dose curve; as a rule, active = well fitted curve in the direction sought with a large enough effect; inconclusive = small, poorly fitted or top-dose-only effect, or another doubt; inactive = no such curve, though single readings can be large; an effect the other way counts as inactive or inconclusive. Unless noted, % is scaled to controls: 0 for no effect and ±100 for the full control effect.
SMILES,TDP1 cell noCPT,IL-1B inflam inh,TDP1 cell CPT,HT1080 IDH1KD tx,HT1080-NT tox
O=C1C(NS(=O)(=O)c2cccs2)=C(N2CCOCC2)C(=O)c2ccccc21,?,10.3,?,?,?
Cc1ccc(OC(=O)c2cc(-c3ccc4c(c3)OCCO4)on2)cc1C,-13.6%,.,-2.2%,.,.
O=C(c1cc(-c2ccc(Cl)cc2)on1)N(Cc1cccc(F)c1)Cc1ccco1,18.4µM*,.,?,.,.
COc1cccc(N/C(SCc2cccc([N+](=O)[O-])c2)=C(/C#N)C(N)=O)c1,?,-101.8*,?,16.4µM*,?
Cc1cc2n(n1)CCCN2C(=O)Nc1ccccc1F,-9.9%,.,-14.6%,.,.
Cc1ccccc1OCC(=O)Nc1ccc2c(c1)n(C)c(=O)n2C,14.6µM*,-24.4,?,-17.3%,0.2%
O=[N+]([O-])c1ccc(NC(=S)N/C(=N/CS(=O)(=O)c2ccccc2)c2ccccc2)cc1,23.1µM*,-7.7,?,-9.9%,0.2%
CN(C)C(CNC(=O)c1ccc(-c2ccccc2)cc1)c1ccccc1 (configuration not stated),18.4µM*,-54.0*,?,16.4µM*,16.4µM*
CN(c1ccccc1)S(=O)(=O)c1ccc(Cl)c(C(=O)Nc2nc3ccccc3[nH]2)c1,14.6µM*,?,14.6µM*,?,-20.7%
O=C(Nc1ccc2oc(-c3cccnc3)nc2c1)c1ccc([N+](=O)[O-])o1,8.2µM*,.,6.51µM*,?,?
COc1ccc(N(C(=O)c2ccco2)C(C(=O)NC2CCCC2)c2cccs2)c(OC)c1 (configuration not stated),?,14.5,-23.9%,-8.9%,3.8%
COCC1CCCN(Cc2ccc3c(c2)CN(C(=O)c2ccc(OC)nc2OC)CCO3)C1 (configuration not stated),-16.4%,.,8.4%[9.04 µM],.,.
CCN(CC)C(=O)CSc1nnc(COc2ccc(OC)cc2)n1N,-4.9%,0.2,3.9%,8.5%,11.8%
CN1CCN(C(=O)C2Cc3c(-c4cccc(F)c4)ccnc3O2)CC1 (configuration not stated),-8.7%,9.8,-17.7%,7.5%,13.7%
COc1ccc(-c2csc(C(NC(C)=O)c3ccccc3)n2)cc1 (configuration not stated),?,-7.2,?,15.4%,12.4%
Cc1ccc2[nH]c3c(c2c1)CN(C(=O)CN1CC(C)OC(C)C1)CC3 (configuration not stated),?,-2.4,-7.8%,-2.4%,0.7%
O=C(Nc1ccc(C(=O)OCc2cc(=O)n3c4c(sc3n2)CCCC4)cc1)c1ccc(F)cc1,-19.4%,.,-23.8%,.,.
C=CCc1ccccc1OCCn1nnc2ccccc21,23.1µM*,50.5,?,1.9%,-6.8%
CC(NCC(=O)Nc1cc(S(=O)(=O)N2CCCCCC2)ccc1Cl)c1ccccc1 (configuration not stated),13µM*,-9.6,18.4µM*,-24.0%,?
COc1ccccc1-c1c(C)nn2c(N3CCN(c4ccccc4OC)CC3)cc(C)nc12,?,-1.3,?,13.8%,-0.3%
Cc1cccc(N(C)c2nc3ccc(C(=O)c4ccccc4)cc3n3c(C)nnc23)c1,20.6µM*,.,?,.,.
CCCCC(=O)Nc1nnc(S(=O)(=O)N(C)Cc2ccc(Cl)cc2)s1,-22.0%,.,-17.5%,.,.
COc1ccc(CNC(=O)c2cc3cc(OC)ccc3oc2=O)cc1,11.6µM*,15.4,18.4µM*,?,-24.6%
COC(=O)N(C)C[C@H]1OCc2cnnn2CCCC(=O)N([C@H](C)CO)C[C@H]1C,-12.8%,17.2,6.9%,4.6%,-9.5%
COC(=O)[C@@]12C[C@@H](CC(=O)NCCCN3CCCC3=O)C(=O)N(CCc3ccc(OC)c(OC)c3)C1=CCC(C)(C)C2,4.6%,-8.5,-17.1%,3.9%,-6.3%
SMILES,TDP1 cell noCPT,IL-1B inflam inh,TDP1 cell CPT,HT1080 IDH1KD tx,HT1080-NT tox
Cc1cccc(C)c1-n1nnnc1C(c1ccccc1)N1CCN(C/C=C/c2ccccc2)CC1 (configuration not stated),16.4µM*,21.6,20.6µM*,?,?
CCCNC(=O)c1cc(C2CCCCN2C(=O)c2cc(C(C)(C)C)nn2C)on1 (configuration not stated),18.4µM*,19.2,20.6µM*,2.0%,0.4%
NS(=O)(=O)c1cc(C(=O)OCC(=O)Nc2ccc(Cl)cc2[N+](=O)[O-])ccc1Cl,-6.3%,71.7,-7.7%,6.9%,7.1%
COc1cc(C(=O)Nc2ccc3c(c2)nc(C)n3C)cc(OC)c1OC,3.26µM*,40.8,4.11µM*,9.2µM*,6.51µM*
O=C1CN(C(=O)c2ccc(Cl)c(S(=O)(=O)N3CCc4ccccc43)c2)c2ccccc2N1,20.6µM*,2.4,16.4µM*,?,7.31µM*
Cc1ccc(-c2nc3cc(NS(=O)(=O)c4ccc(C)cc4)ccc3o2)cc1,?,15.1,14.1µM*,?,?
Oc1cccc(C(Nc2ccccn2)c2ccc3cccnc3c2O)c1Cl (configuration not stated),3.26µM*,.,0.651µM*,.,.
Cc1sc2ncnc(N3CCC(C(=O)N(C)CC(=O)Nc4cccc(F)c4)CC3)c2c1C,13µM*,?,9.2µM*,?,?
COc1cc(C)ccc1OCCCCOc1ccccc1C(C)=O,?,8.3,1.84µM*,-0.2%,9.4%
CC(C)N(C(=O)CSc1ccc(S(=O)(=O)N2CCCCC2)cn1)C(C)C,-26.9%,-5.4,16.4µM*,-1.3%,4.6%[9.24 µM]
CC(C)CNS(=O)(=O)c1ccc(CCC(=O)Nc2ccc3c(c2)OCCO3)cc1,-26.2%,-17.0,-16.6%,-5.9%,-1.0%
CC(C)(C)OC(=O)C[C@H]1C/C=C\C[C@@H](CC(=O)NCCO)C(=O)NC[C@H](c2ccccc2)OC1=O,-14.7%,31.7,4.3%,4.7%,6.7%
COc1ccc(NC(C)=O)cc1S(=O)(=O)NC(C)c1ccc(-n2ccnc2)cc1 (configuration not stated),-9.8%,-6.7,2.3%,2.8%,7.4%
Cc1nc(-c2ccc(C(=O)NCCO)cc2)cs1,-15.2%,-13.2,-13.0%,1.8%,15.8%
CCOc1cc(NC(=S)Nc2cccc(OC)c2)c(OCC)cc1NC(=O)c1ccc(C)cc1,20.6µM*,4.8,?,?,?
COc1ccccc1N1CCN(c2ncnc3c2cnn3C)CC1,18.4µM*,.,?,.,.
O=C(c1cc(-c2ccccc2O)on1)N1CCCCC1,-21.2%,.,-4.2%,.,.
Cc1nc2nc3c(cn2n1)C(=O)CCC3,-6.3%,0.0,2.0%,2.6%,0.5%
Cc1cc(C(=O)NCCC(c2ccccc2)c2ccccc2)c(C)o1,?,-11.2,18.4µM*,-25.2%,-10.5%
COc1ccc(-c2noc(-c3cccnc3N3CCN(c4ccc(OC)cc4)CC3)n2)cc1,8.2µM*,.,14.6µM*,.,.
Cc1ccccc1NC(=O)NCC1CCN(c2ccc(S(=O)(=O)N3CCOCC3)cc2)CC1,20.6µM*,-8.8,23.1µM*,-1.7%,-16.0%
C/C(CC(=O)Nc1ccc(N(C)C)cc1)=N\NC(=O)c1ccc([N+](=O)[O-])cc1Cl,20.6µM*,10.7,?,-5.6%,-0.7%
CCOc1ccc(C(=O)Nc2ccc(Cl)c(-c3nc4cc(C)cc(C)c4o3)c2)cc1,-13.9%,.,-23.1%,.,.

# Source: PubChem (National Center for Advancing Translational Sciences (NCATS))
